# Compound activity (PubChem BioAssay)
# ssDAF-12 act: S. stercoralis DAF-12 activation, primary screen. HEK293 ssDAF-12/GRIP1 lit1-tk-luc reporter, luminescence; % of 3 µM dafachronic acid response. activation, % at 6.8 µM. 370,000 compounds, 1% hits;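 active means activation above the mean over all tested compounds plus 3 SD, cut at about 0.9% in these data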
# DAX1 inh-1: blocks DAX1 repression of SF-1 activated StAR promoter; AID 652010; HEK293T StAR-luciferase reporter, SF-1/DAX-1 repression relief; inhibition, % at 6.8 µM; 370,000 compounds, 1.1% hits;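 active means inhibition above the mean over all tested compounds plus 3 SD, cut at about 3.6% in these data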;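 further: higher inhibition means more luminescence from relief of DAX-1 repression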
# DAX1 inh-2: NR0B1 (DAX1) inhibition; P51843; HEK293 Gal4-DAX1 luciferase reporter, luminescence; inhibition, % at 6.75 µM; 340,000 compounds, 0.99% hits; AID 504766;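 active means inhibition above the mean over all tested compounds plus 3 SD, cut at about 4.2% in these data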;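 further: inhibition shows as a rise in luminescence from relieved DAX1 repression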
# AHR activator: human AHR activation; AHR-responsive luciferase reporter cells, luminescence; P35869; activation, % at 5 µM; 320,000 compounds, 2.5% hits; AID 2796; in the data active means activation above about 47%
# Target sequence (P35869 whole entry, looked up): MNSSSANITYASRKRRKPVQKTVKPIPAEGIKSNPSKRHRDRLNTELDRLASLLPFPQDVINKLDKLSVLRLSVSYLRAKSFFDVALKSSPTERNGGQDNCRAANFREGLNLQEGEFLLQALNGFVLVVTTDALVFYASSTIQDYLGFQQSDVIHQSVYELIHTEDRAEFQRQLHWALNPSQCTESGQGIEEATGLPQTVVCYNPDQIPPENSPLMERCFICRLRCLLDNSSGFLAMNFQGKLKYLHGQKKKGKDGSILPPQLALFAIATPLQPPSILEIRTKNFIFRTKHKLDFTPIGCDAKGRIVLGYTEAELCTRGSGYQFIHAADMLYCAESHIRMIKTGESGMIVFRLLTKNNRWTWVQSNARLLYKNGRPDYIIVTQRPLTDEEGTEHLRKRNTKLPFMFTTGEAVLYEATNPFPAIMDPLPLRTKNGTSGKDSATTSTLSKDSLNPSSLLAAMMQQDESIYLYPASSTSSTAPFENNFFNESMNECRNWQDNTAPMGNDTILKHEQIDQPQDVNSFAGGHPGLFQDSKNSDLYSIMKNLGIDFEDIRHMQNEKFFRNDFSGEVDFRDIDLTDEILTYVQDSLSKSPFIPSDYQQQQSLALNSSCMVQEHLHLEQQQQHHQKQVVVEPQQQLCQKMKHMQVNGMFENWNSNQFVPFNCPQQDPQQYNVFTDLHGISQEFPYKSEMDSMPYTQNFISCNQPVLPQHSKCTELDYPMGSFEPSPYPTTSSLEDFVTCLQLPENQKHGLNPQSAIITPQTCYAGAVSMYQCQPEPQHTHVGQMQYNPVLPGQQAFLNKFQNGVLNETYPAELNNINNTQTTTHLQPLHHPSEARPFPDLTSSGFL
# hgDAF-12 ag: activates the H. glycines DAF-12 receptor ligand-binding domain | activation, % at 6.8 µM | 370,000 compounds, 1.8% hits | HEK293 GAL4-hgDAF12 UAS-luciferase reporter, agonist luminescence; normalized to butyrate control;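 active means activation above a cutoff set at the mean of all screened compounds plus 3 SD, cut at about 10% in these data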
# hcDAF12 agonist: H. contortus DAF-12 activation, primary screen; activation, % at 6.8 µM; 370,000 compounds, 1.4% hits; HEK293 hcDAF-12 lit1-tk-luc reporter, luminescence; 0% DMSO, 100% Δ7-dafachronic acid; AID 652067;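 active means activation above the mean of all tested compounds plus 3 SD, cut at about 5.5% in these data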
# Numbers stand for hits; 0 = inactive; - = no result shown. Rows were chosen to be rich in hits. Some 5.7% of all compounds tested hit in one or more screens of this group.
SMILES,ssDAF-12 act,DAX1 inh-1,DAX1 inh-2,AHR activator,hgDAF-12 ag,hcDAF12 agonist
CCn1c2ccccc2c2nnc(SCCN3CCCCC3)nc21,0,0,0,0,0,0
OCCCCCN=c1cc(-c2ccccc2)oc2ccc(Cl)cc12,0,0,0,0,0,0
CCOc1ccc(CC(=O)N/N=C/c2cccnc2)cc1,0,0,0,0,0,0
COc1ccc(C(=O)n2cnc3ccccc32)cc1[N+](=O)[O-],1.4,0,0,0,0,0
Cc1cc(CNC(=O)COC(=O)C2CC3CCCC(C2)C3=O)cc(C)c1O (configuration not stated),0,0,0,0,0,0
O=C(O)c1ccc(/C=N/NC(=O)c2cc(-c3ccc4c5c(cccc35)CC4)n[nH]2)cc1,0,0,0,78,0,0
CCCn1c(CN2CCN(C(C)=O)CC2)nc2cc(S(=O)(=O)N(C)C)ccc21,0,0,0,0,0,0
Cc1ccccc1-c1cc2c(c3c1ccn3C)C1CCC2O1 (configuration not stated),0,3.8,-,-,0,0
Fc1ccccc1Nc1nc(-c2ccncc2)nc2ccccc12,0,0,0,56,0,0
CCCn1c(CN2CCN(C(=O)OCC)CC2)nc2cc(NC(C)=O)ccc21,0,0,0,0,0,0
CCCc1nnc(NC(=O)OCC)s1,0,0,0,74,0,0
Cc1ccc(S(=O)(=O)NNC(=O)c2cc3cc4ccccc4nc3s2)cc1,0,0,0,0,0,0
CN(c1ccc(OCC(=O)NC2CCCC2)cc1)S(=O)(=O)c1cccs1,0,0,0,0,0,0
O=C(N/N=C/c1c(F)cccc1Cl)c1cc(C2CC2)[nH]n1,0,0,0,0,0,0
CCCC(=O)N1CCCC1(C)C(=O)Nc1cc(C)ccc1C (configuration not stated),0,0,-,-,0,0
Cc1ccc2nc(-c3ccc(C#N)cc3)c(Cc3ccccc3)n2c1,0,0,-,-,11,0
O=C(/C=C/c1ccccc1[N+](=O)[O-])NCc1ccc(Cl)cc1,0,0,0,0,0,0
CNC(=O)[C@@]1(C)C=C[C@@H](Cc2ccccc2)N1C(=O)OC,0,0,0,0,0,0
O=C(CSc1nc2ccccc2[nH]1)Nc1ccc(F)c(F)c1,0,0,0,0,0,0
C[C@@H]1ON(C)[C@H]2C[C@H]3c4[nH]c5cccc(-c6ccccc6)c5c4CCN3C[C@@H]12,0,0,-,-,0,0
Cc1ccc2nc(-c3cccc(Br)c3)c(Cc3ccccc3)n2c1,1.9,4.2,-,-,0,8.1
Cc1ccc2[nH]c(=O)c3cc(C(=O)N(C)c4ccccc4C)sc3c2c1,0,0,0,0,0,0
O=Cc1ccc2noc(-c3ccc(Cl)cc3)c2c1,0,0,0,0,0,6.5
COc1cccc(CN2C(=O)[C@@H]3Cc4c([nH]c5ccccc45)C(C)(C)N3C2=O)c1,0,0,0,0,0,0
O=C1N=C(N2CCOCC2)S/C1=C1\C(=O)N(Cc2ccccc2)c2ccccc21,0,0,4.4,0,0,0
SMILES,ssDAF-12 act,DAX1 inh-1,DAX1 inh-2,AHR activator,hgDAF-12 ag,hcDAF12 agonist
O=C(NCCc1c[nH]c2ccccc12)OCc1cn(Cc2ccc(C(F)(F)F)cc2)nn1,0,0,-,-,0,0
O=C(CSc1nc2scc(-c3ccccc3)c2c(=O)[nH]1)N1CCOCC1,0,0,0,0,0,0
Cc1nc2ccccc2n1CCc1ccccc1,0,0,0,0,0,0
O=C(NC1CC2CCC1C2)c1ccco1 (configuration not stated),0,0,0,0,0,0
COCCNC(=O)Cn1nc(-c2ccc(Cl)cc2)c2ccccc2c1=O,11,0,0,0,0,0
Cc1cc(-c2c(C)[nH]n(-c3ccccc3)c2=O)n(-c2ccccc2)n1,0,0,0,0,0,0
O=C(NCc1ccco1)c1ccc(-c2ccccc2Cl)o1,0,0,7.0,0,0,0
C=CCN(c1ccccc1)S(=O)(=O)c1ccc2c(c1)NC(=O)C(C)C(=O)N2 (configuration not stated),0,0,0,0,0,0
Cc1ccc(CSc2ccc3nnc(-c4cccnc4)n3n2)cc1,0,0,0,71,0,0
COc1cccc(NC(=O)CN(C)C(=O)c2c(C)nn(-c3ccccc3)c2Cl)c1,0,0,0,0,0,0
Cc1c(Cl)cccc1Nc1nc(NCCO)c2ccccc2n1,0,0,0,57,0,0
CSc1ccc(/C=C(/NC(=O)c2ccc(C)cc2)C(=O)Nc2cccc(F)c2)cc1,0,0,0,0,0,6.3
COc1ccc2sc(-c3ccccc3OC)c(C#CCCO)c2c1,0,0,0,74,0,0
O=C(CSc1ccc(-c2ccccc2)nn1)c1cccs1,0,0,0,0,12,0
O=C(Nc1nnc([C@H]2C[C@H](O)[C@@H](CO)O2)s1)c1cccc(C(F)(F)F)c1,0,0,-,-,0,0
COC(=O)c1ccc(NC(=O)Nc2ccccc2F)cc1,0,0,0,0,12,0
O=c1c2sc(-c3ccccc3)cc2nc2n1CCCCC2,0,0,5.0,0,12.2,0
OCc1ccccc1O[C@@H]1O[C@H](CO)[C@@H](O)[C@H](O)[C@H]1O,0,0,0,0,0,0
O=C(Nc1cccc(Cl)c1)c1csc([C@H]2C[C@H](O)[C@@H](CO)O2)n1,0,0,-,-,10.6,0
O=C(Nc1cc([N+](=O)[O-])c2[nH]c(=O)c3ccccc3c2c1)C(F)(F)F,0,3.9,0,-,0,0
CNC(=S)N/N=C/c1c(Cl)cccc1Cl,0,0,0,0,0,0
Cc1nn(-c2ccc(Cl)cc2)c2sc(C(=O)c3c(N)n(C)c(=O)n(C)c3=O)cc12,0,0,0,47,0,0
C/C(=N/NC(=O)c1ccc(Br)o1)C(C)C,0,0,0,0,10.7,0
Cc1ccc(F)cc1NCC(=O)Nc1ccc(Br)cc1,0,0,0,72,0,0
CC(C)CC(=O)N1CCN(C(=O)c2ccco2)CC1,0,0,0,0,0,5.7
SMILES,ssDAF-12 act,DAX1 inh-1,DAX1 inh-2,AHR activator,hgDAF-12 ag,hcDAF12 agonist
O=C(O)Cn1c2ccccc2c2nc3ccccc3nc21,-,-,4.9,-,-,-
CC(=O)N1CCN(c2ccccc2NC(=O)c2ccc(C#N)cc2F)CC1,0,0,0,71,0,0
Cc1cc(C2=NNC(=NC3CC3)SC2)c(C)n1-c1ccccc1,0,0,0,-,0,0
CC(=O)c1sc(NC(=O)C2CCN(C(=O)c3ccc(F)cc3)CC2)nc1-c1ccccc1,0,0,0,0,0,0
CC(=O)Nc1ccc(-c2csc(NC(=O)CCNC(=O)c3ccco3)n2)cc1,0,0,0,0,0,0
CC(=O)N1N=C(c2ccco2)CC1c1ccc(Cl)o1 (configuration not stated),0,0,0,0,0,0
CC(NC(=O)c1ccc(Br)o1)C1CCCO1 (configuration not stated),0,0,0,0,0,0
COc1ccc(Cl)cc1N/C(N)=N/c1nc(C)cc(C)n1,0,0,0,0,0,0
O=C(Nc1cc(C(F)(F)F)ccc1Cl)c1ccc(NC(=O)C(F)(F)F)cc1,0,0,0,75,0,0
